About 83,000 compounds went through this panel and 20% of them were active in at least one assay; those are over-represented in the sample as a whole.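 96-well plates, one dose, 48 hours. Percent growth reported; active if below 10.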 Values without a mark were called inactive. Calls of active or inactive are those of the source.
Key:
Assay in all cases: NCI-60 one-dose screen, 48 h (100 = growth as untreated, 0 = no growth, -100 = all killed)
Conditions in all cases: 10 µM unless noted
DU-145 prostate = tested on: DU-145 prostate
K-562 leukemia = tested on: K-562 leukemia
MALME-3M melanoma = tested on: MALME-3M melanoma
MDA-MB-231 breast = tested on: MDA-MB-231 breast
SF-268 CNS = tested on: SF-268 CNS
SF-295 CNS = tested on: SF-295 CNS
SF-539 CNS = tested on: SF-539 CNS
UACC-257 melanoma = tested on: UACC-257 melanoma
M14 melanoma = tested on: M14 melanoma
HCT-15 colon = tested on: HCT-15 colon
HT29 colon = tested on: HT29 colon
SNB-75 CNS = tested on: SNB-75 CNS
SNB-19 CNS = tested on: SNB-19 CNS
U251 CNS = tested on: U251 CNS
PC-3 prostate = tested on: PC-3 prostate
SK-MEL-5 melanoma = tested on: SK-MEL-5 melanoma
UACC-62 melanoma = tested on: UACC-62 melanoma
LOX IMVI melanoma = tested on: LOX IMVI melanoma
SK-MEL-28 melanoma = tested on: SK-MEL-28 melanoma

SMILES | growth (DU-145 prostate) | growth (K-562 leukemia) | growth (MALME-3M melanoma) | growth (MDA-MB-231 breast) | growth (SF-268 CNS) | growth (SF-295 CNS) | growth (SF-539 CNS) | growth (UACC-257 melanoma) | growth (M14 melanoma) | growth (HCT-15 colon) | growth (HT29 colon) | growth (SNB-75 CNS) | growth (SNB-19 CNS) [%] | growth (U251 CNS) | growth (PC-3 prostate) | growth (SK-MEL-5 melanoma) | growth (UACC-62 melanoma) | growth (LOX IMVI melanoma) | growth (SK-MEL-28 melanoma)
COc1cc(C2CC(c3cccc(Nc4ccncc4)c3)=NN2c2cc(Cl)cc(Cl)c2)cc(OC)c1OC (configuration not stated) | -18.1% (active) | -1.05% (active) | -77.9% (active) | 19.8% | 42.4% | 1.81% (active) | 70% | 1.77% (active) | 96.2% | -40.4% (active) | -28% (active) | 25.9% | 50.7 | -51.1% (active) | -36.1% (active) | 2.57% (active) | 94.5% | -90.9% (active) | -78.5% (active)
COc1ccc(C(O)c2cc3c(N)c(C(=O)Nc4cccc(Br)c4C)sc3nc2C)cc1 (configuration not stated) | 9.81% (active) | 5.92% (active) | 47.3% | 5.97% (active) | 30.1% | 18.5% | -3.14% (active) | 47.8% | 18.9% | 18.6% | -16% (active) | -1.38% (active) | 44 | 20.9% | 26.9% | -7.36% (active) | 27.2% | 32.7% | 64.7%
COc1cccc(CCC(=O)c2cc3c(N)c(C(=O)Nc4ccccc4)sc3nc2C)c1 | 65.8% | 12.2% | 27% | 44.9% | 53.4% | 24.9% | 23.9% | 63.3% | 23.3% | 17.5% | 16.7% | 9.14% (active) | 38.5 | 26.2% | 49.8% | 8.92% (active) | 28.3% | 26.4% | 42%
Cc1cccc(Oc2ccc(Nc3ncnc4ccc(NC(=O)CNCCO)cc34)cc2Cl)c1 | 44.3% | 13.5% | 70.5% | 74.3% | 61.7% | 79.9% | 64.6% | 93.4% | 74.3% | 62.6% | 38.4% | 77.1% | 65.6 | 44.9% | 61.4% | 77.6% | 97.6% | 14.6% | 68.8%
C[C@]12C[C@H]1CC[C@]1(C)[C@@H]2CC[C@@]23C[C@H](CC[C@H]21)[C@@](O)(CO)C3 | 104% | 66.7% | 98.7% | 93.1% | 103% | 113% | 93% | 100% | -47.9% (active) | 88.6% | 100% | 105% | 95.4 | 103% | 88.9% | 97.7% | 76.2% | 93.6% | 105%
CCN(CC)CCOC(COc1cc(C)cc(C)c1)COc1cc(C)cc(C)c1 | 48.1% | 2.57% (active) | 13.6% | 23.8% | 56.6% | 48.9% | 61.9% | 65.1% | 7.46% (active) | 34.5% | 10.3% | 61.4% | 47.5 | 32.5% | 33.6% | -88.5% (active) | 46.4% | -12% (active) | 39.6%
CN1CCN(C(=O)OCc2nc3c(N4CCOCC4)nc(-c4ccccc4)nc3n2C)CC1 | -83.5% (active) | 2.72% (active) | -93.9% (active) | -86.2% (active) | -50.2% (active) | 47.9% | -99.6% (active) | -49.5% (active) | -73.5% (active) | -59.9% (active) | -29.1% (active) | -6.43% (active) | 30.3 | -54.2% (active) | -62.3% (active) | -96.7% (active) | -95.9% (active) | -91.4% (active) | -95.5% (active)
O=C(CNCCO)Nc1ccc2ncnc(Nc3ccc(OCc4cccc(F)c4)c(Cl)c3)c2c1 | 61.6% | 27.8% | 98.2% | 87.7% | 78.1% | 95% | 87.8% | 101% | 93.4% | 87.9% | 46.9% | 88.2% | 82 | 69.9% | 84.4% | 89% | 104% | 74.3% | 91%

From PubChem BioAssay (NCI)
